This is an account of results in PubChem BioAssay.

Structures are written as SMILES. Active and inactive are the calls of the source.

Experiment [1] can be described thus: small molecules captured by biotinylated probe aFSTL3 – biochemical, small-molecule microarray, fluorescence 635/667, stem cell growth factor project, primary screen (AID 1064).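 Also: measures binding of the biotinylated anti-FSTL3 antibody to printed compounds.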 Particulars: higher = more signal.
Experiment [2] in a line: binders from COS7 lysate, DM2A8 probe, primary screen, torsin A project, cell lysate, small-molecule microarray, fluorescence 635/667 (AID 1065). Particulars: higher = more signal, COS7 lysate expressing mutant human TOR1A.
Experiment [3] in a line: small molecules captured by biotinylated probe aFGF2 – biochemical, small-molecule microarray, fluorescence 635/667, stem cell growth factor project, primary screen (AID 1067).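 Also: measures binding of biotinylated aFGF2 protein to printed compounds on slides; z-score merges feature fluorescence and signal-to-noise across triplicate slides.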 The settings on record: higher = more signal.
Experiment [4] in a line: small molecules captured by biotinylated probe aFGF10 – biochemical, small-molecule microarray, fluorescence 635/667, stem cell growth factor project, primary screen (AID 1071).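 Also: score merges 667 nm spot intensity and signal to noise from triplicate slides.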 The settings on record: higher = more signal.
Experiment [5] has as its target Neurogenic locus notch homolog protein 2 (Homo sapiens) (UniProt Q04721). In words: small molecules binding Notch2 protein – biochemical, small-molecule microarray, 635 nm fluorescence, stem cell growth factors, primary screen (AID 1073). The settings on record: higher = more signal.
For experiment [6], the target named is Pro-neuregulin-1, membrane-bound isoform (Homo sapiens) (UniProt Q02297). In words: small molecules binding neuregulin-1 protein – biochemical, small-molecule microarray, fluorescence 635/667, psychiatric disease protein project, primary screen (AID 1075).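 Also: score combines 667 nm spot fluorescence with signal to noise.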 Particulars: NRG1 binding, 635 nm fluorescence, higher = more signal.
The subject of experiment [7] is Neuregulin-1 EGF-like domain. Briefly: small molecules binding NRG1 EGF domain – biochemical, small-molecule microarray, 635 nm fluorescence, primary screen (AID 1081).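 Also: binding of the protein to compounds printed on small-molecule microarray slides.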 The settings on record: higher = more signal.
Experiment [8] is described as follows: FRG1 expression reporter modulators in myotubes – cell-based, C2C12 myotubes, firefly/Renilla luciferase, luminescence, FRG1 inhibition for FSHD, primary screen (AID 1084). Particulars: FRG1 promoter luciferase, higher = more signal, called active from +8 up or from −8 down.
A short description of experiment [9]: small molecules captured by biotinylated probe aFST – biochemical, small-molecule microarray, fluorescence 635/667, stem cell growth factor project, primary screen (AID 1086).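 Also: score merges 667 nm fluorescence with signal-to-noise of each printed compound spot.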 The settings on record: higher = more signal.
A short description of experiment [10]: binders of probe aHhip on microarray, primary screen, stem cell growth factor project, biochemical, small-molecule microarray, fluorescence 635/667 (AID 1087).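 Also: score merges spot fluorescence at 667nm with spot signal to noise ratio.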 The settings on record: higher = more signal.
Experiment [11] concerns PRMT1 (protein arginine N-methyltransferase 1). In words: small molecules binding arginine methyltransferase PRMT1 – biochemical, small-molecule microarray, 635 nm fluorescence, primary screen (AID 1088).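 Also: binding of Prmt1 protein to compounds spotted on small-molecule microarray slides.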 The settings on record: higher = more signal.
Experiment [12] is described as follows: growth effects on S. cerevisiae YJM789 – YJM789 clinical isolate, OD600, 24 h, basal, primary screen (AID 1089).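 Also: growth of clinical yeast isolate S. cerevisiae YJM 789 seeded 1000 cells per well; test concentration not given here.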 The settings on record: higher = more signal, called active from +8 up or from −8 down.
The nature of experiment [13]: S. pombe growth modifiers, basal conditions – strain 972, OD600, 24 h, no modulator, primary screen (AID 1090).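 Also: basal condition with compound alone and no growth modifier present; test concentration not given here.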 Particulars: S. pombe 972 growth, higher = more signal, called active from +8 up or from −8 down.
A short description of experiment [14]: budding yeast growth modifiers under rapamycin – strain BY4716, OD600, 96 h, primary screen (AID 1091). Also: test concentration not given here. Particulars: S. cerevisiae BY4716 + rapamycin, higher = more signal, called active from +8 up or from −8 down.
Experiment [15] deals with Torsin-1A-interacting protein 2 (Homo sapiens) (UniProt Q8NFQ8). Briefly: small molecules binding lysate-expressed LULL1 – cell lysate, human LULL1 lysate, 635/667 nm fluorescence, primary screen (AID 1092).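 Also: probe is lysate of COS7 cells overexpressing human LULL1; score merges per-feature 667 nm fluorescence with signal-to-noise.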 The settings on record: small-molecule microarray, hLULL1 lysate binding, 635 nm fluorescence; higher = more signal.
Experiment [16] is described as follows: optical density change of DRC41 E. coli – strain DRC41, OD650, 24 h, E. coli filamentation project, primary screen (AID 1093).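 Also: MC1000 strain lacking acrAB efflux and sulA so SOS filamentation is blocked; test concentration not given here.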 Particulars: E. coli DRC41 growth, higher = more signal, called active from +8 up or from −8 down.
Experiment [17] can be described thus: probe aLefty2 binding to arrayed compounds – biochemical, biotinylated probe, 635/667 nm fluorescence, primary screen (AID 1094).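 Also: score merges spot fluorescence near 667 nm with spot signal-to-noise ratio.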 The settings on record: small-molecule microarray, higher = more signal.
Experiment [18] concerns Noggin (protein binding on small-molecule microarray). In words: small molecules binding Noggin protein – biochemical, 635/667 nm fluorescence, primary screen (AID 1095).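 Also: score merges 667 nm feature fluorescence with signal to noise over triplicate slides.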 Particulars: 635 nm fluorescence, higher = more signal.
The target in experiment [19] is Neurogenic locus notch homolog protein 3 (Homo sapiens) (UniProt Q9UM47). Briefly: small molecules binding NOTCH3 protein – biochemical, 635/667 nm fluorescence, primary screen (AID 1096). Particulars: small-molecule microarray, 635 nm fluorescence, higher = more signal.
Experiment [20] in a line: probe aEGFR binding to arrayed compounds – biochemical, biotinylated probe, 635/667 nm fluorescence, primary screen (AID 1097).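 Also: probe is a biotinylated anti-EGFR antibody binding compounds printed on slides; score combines fluorescence near 667 nm and signal to noise of each spot.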 The settings on record: small-molecule microarray, higher = more signal.

Chain of Neurogenic locus notch homolog protein 3 (Homo sapiens) (Q9UM47 whole entry, looked up): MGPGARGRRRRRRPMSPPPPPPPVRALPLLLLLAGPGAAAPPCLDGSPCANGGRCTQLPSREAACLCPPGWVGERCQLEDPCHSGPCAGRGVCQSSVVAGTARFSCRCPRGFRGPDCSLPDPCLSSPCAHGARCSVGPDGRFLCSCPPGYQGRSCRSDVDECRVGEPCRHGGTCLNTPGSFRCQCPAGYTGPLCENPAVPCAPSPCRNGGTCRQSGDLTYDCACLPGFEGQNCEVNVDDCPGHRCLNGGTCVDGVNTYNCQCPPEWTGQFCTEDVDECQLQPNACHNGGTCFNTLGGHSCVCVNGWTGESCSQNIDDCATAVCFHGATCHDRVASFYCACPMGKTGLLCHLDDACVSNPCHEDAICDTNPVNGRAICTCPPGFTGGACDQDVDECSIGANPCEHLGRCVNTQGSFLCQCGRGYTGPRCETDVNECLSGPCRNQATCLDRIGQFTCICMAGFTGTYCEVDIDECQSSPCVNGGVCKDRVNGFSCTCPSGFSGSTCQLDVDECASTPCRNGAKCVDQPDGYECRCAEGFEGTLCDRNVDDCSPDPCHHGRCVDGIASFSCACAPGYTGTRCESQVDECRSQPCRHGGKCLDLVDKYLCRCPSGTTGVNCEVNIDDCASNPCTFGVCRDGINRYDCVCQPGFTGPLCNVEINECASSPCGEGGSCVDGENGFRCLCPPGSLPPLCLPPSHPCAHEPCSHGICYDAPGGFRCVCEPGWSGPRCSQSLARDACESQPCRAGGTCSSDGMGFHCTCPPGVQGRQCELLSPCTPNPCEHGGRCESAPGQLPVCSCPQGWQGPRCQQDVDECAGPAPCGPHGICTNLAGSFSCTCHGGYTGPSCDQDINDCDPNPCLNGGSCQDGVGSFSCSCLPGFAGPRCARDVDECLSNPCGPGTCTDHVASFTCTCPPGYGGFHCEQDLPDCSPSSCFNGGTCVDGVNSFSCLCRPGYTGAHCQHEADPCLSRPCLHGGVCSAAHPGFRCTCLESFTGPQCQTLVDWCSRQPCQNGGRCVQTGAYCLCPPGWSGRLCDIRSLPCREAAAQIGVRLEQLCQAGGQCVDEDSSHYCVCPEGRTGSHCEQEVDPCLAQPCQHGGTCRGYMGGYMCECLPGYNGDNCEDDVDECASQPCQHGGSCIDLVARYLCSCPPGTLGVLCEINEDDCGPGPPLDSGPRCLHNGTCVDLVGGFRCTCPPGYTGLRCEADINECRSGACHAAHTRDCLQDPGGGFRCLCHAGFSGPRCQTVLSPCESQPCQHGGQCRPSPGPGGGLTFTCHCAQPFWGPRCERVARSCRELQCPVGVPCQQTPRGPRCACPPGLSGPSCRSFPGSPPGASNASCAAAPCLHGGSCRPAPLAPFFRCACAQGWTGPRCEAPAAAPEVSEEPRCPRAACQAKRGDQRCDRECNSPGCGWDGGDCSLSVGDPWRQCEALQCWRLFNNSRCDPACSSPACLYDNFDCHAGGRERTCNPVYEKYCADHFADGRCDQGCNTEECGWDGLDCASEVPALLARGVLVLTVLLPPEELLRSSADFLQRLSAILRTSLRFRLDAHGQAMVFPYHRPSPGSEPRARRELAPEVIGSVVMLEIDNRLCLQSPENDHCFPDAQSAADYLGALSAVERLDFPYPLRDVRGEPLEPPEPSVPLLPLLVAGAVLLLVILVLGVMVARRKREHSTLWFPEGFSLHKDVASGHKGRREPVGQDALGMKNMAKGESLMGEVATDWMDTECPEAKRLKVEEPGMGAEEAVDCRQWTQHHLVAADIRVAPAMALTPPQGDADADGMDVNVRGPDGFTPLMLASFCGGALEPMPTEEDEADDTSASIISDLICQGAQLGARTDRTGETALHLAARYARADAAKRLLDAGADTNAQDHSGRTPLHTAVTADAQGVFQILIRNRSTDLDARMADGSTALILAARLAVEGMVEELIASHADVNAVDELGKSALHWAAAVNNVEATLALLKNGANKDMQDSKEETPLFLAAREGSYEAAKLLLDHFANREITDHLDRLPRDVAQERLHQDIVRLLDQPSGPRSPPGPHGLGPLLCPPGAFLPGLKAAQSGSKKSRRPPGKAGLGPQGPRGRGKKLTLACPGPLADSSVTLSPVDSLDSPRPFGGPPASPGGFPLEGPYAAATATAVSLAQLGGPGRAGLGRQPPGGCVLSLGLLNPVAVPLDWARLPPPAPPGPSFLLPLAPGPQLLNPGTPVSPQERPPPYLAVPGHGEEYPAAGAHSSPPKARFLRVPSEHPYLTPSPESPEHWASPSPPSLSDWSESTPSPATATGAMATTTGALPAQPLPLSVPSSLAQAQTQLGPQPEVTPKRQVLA
Chain of Neurogenic locus notch homolog protein 2 (Homo sapiens) (Q04721 whole entry, looked up, canonical isoform): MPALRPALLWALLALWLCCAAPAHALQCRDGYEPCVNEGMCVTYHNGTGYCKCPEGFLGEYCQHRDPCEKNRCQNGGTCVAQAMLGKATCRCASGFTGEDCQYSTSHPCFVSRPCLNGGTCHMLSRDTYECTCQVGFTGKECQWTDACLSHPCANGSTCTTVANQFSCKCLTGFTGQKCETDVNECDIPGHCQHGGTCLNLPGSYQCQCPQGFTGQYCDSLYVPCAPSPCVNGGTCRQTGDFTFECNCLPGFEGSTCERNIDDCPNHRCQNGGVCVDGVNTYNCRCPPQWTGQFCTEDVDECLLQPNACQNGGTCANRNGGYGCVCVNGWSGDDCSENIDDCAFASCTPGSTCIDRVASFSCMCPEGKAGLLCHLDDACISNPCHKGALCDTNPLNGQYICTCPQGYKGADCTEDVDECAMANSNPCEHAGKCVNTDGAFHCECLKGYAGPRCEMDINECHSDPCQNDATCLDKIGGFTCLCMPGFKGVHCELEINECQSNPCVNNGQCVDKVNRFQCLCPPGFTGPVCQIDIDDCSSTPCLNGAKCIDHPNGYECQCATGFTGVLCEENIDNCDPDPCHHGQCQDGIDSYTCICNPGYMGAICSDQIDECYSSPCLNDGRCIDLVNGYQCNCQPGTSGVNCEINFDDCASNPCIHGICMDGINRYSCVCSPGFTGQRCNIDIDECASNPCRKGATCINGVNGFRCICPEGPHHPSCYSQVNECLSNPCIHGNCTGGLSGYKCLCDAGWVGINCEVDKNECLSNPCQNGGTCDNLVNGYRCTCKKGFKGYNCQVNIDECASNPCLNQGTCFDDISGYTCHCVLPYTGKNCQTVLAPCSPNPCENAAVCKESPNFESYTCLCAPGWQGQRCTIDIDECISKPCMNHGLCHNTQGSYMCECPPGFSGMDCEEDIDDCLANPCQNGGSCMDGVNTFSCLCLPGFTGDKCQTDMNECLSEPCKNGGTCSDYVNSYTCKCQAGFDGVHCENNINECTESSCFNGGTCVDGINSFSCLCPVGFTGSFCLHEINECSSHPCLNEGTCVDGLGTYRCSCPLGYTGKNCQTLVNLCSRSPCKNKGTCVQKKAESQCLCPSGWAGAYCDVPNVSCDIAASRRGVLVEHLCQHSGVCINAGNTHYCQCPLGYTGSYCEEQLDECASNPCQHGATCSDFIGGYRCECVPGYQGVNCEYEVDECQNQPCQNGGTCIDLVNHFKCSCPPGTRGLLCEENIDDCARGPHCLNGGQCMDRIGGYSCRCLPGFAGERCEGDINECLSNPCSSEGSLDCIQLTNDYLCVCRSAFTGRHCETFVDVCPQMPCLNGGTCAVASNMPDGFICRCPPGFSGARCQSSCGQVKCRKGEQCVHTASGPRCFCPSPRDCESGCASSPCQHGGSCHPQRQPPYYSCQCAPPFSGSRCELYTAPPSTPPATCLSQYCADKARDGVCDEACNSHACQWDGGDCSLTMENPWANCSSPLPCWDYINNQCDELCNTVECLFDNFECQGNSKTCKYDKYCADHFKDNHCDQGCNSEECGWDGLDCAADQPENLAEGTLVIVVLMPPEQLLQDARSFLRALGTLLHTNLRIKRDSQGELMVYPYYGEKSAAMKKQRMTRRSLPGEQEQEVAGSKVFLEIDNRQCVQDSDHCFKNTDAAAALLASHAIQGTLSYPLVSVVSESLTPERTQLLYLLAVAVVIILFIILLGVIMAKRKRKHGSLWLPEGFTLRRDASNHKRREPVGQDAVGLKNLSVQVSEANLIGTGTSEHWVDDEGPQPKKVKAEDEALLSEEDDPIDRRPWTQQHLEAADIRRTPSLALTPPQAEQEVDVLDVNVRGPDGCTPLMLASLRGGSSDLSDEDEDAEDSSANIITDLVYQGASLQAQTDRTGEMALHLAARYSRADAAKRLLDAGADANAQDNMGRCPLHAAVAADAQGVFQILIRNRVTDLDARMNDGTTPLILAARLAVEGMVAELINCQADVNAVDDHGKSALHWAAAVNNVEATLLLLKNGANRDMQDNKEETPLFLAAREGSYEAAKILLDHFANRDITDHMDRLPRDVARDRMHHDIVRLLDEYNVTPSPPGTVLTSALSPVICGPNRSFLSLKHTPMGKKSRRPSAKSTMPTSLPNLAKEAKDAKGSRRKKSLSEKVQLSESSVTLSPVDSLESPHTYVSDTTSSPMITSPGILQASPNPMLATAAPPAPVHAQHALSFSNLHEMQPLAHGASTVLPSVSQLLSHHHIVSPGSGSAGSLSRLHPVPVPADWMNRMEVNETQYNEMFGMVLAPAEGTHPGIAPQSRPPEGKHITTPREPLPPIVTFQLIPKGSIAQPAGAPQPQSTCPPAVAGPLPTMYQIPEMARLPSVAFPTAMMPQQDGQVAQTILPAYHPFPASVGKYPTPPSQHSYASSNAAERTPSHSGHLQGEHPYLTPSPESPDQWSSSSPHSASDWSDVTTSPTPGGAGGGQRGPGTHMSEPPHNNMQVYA

In the case of `COc1ccc(C(O)C2C=CC3C(=O)N(c4ccccc4)C(=O)C3N2Nc2ccccc2F)cc1OCc1ccccc1` (stereo not given), the composite z-score in experiment [1] is 0.873; in experiment [2], -0.217; in experiment [3] it was 0.5; in [4], 0.775; in experiment [5], 1.65; in experiment [6] it was 1.17. Further, the composite z-score came out at 0.99 in experiment [7]; 1.1 in [9]; 0.0274 in [10]; 0.946 in experiment [11]; 2.94 in experiment [15]; 0.312 in experiment [17]. The composite z-score in [18] was -0.0436; in experiment [19], 0.386; in experiment [20] it was 0.308. Further, the z-score in experiment [8] was 3.15 (inactive); in [12], -0.306 (inactive); in experiment [13] it was 0.754 (inactive); in experiment [14], 1 (inactive); in experiment [16] it was -0.994 (inactive).
As to `Cc1ccc(S[C@]2(C(=O)NCCN3CCOCC3)CC(=O)N(Cc3ccccc3Cl)[C@@H]2c2ccc(CO)cc2)cc1`, the composite z-score in experiment [1] is 0.268; in [2], -0.159; in [3], -0.0083; in experiment [4] it was 0.701; in experiment [5], -0.32; in experiment [6] it was 0.956. Besides, the composite z-score in experiment [7] was 1.15; in experiment [9] it was -0.0909; in experiment [10], -0.0994; in experiment [11], -0.241; in experiment [15], 3.07; in experiment [17], -0.057. Moreover, the composite z-score was -0.157 in experiment [18], 0.201 in [19] and -0.128 in experiment [20]. The z-score is -0.0709 (inactive) in experiment [8]; -1.17 (inactive) in [12]; -0.895 (inactive) in experiment [13]; -0.812 (inactive) in experiment [14]; 0.149 (inactive) in experiment [16].
Consider `C=C(COC)/C(=C/C[C@H](OC(=O)c1ccncc1)c1ccc(OCCO)cc1)c1cnc2ccccc2c1`, for which the composite z-score in experiment [1] was -0.219; in [2], 0.833; in experiment [3], 0.0485; in experiment [4] it was 0.97; in experiment [5], 1.57; in [6] it was 1.4. The composite z-score in [7] is 1.14; in experiment [9], 1.14; in experiment [10], 0.12; in [11], 1.53; in experiment [15] it was 3.13; in experiment [17], -0.0094. Besides, the composite z-score stood at 1.39 in experiment [18], 1.05 in [19] and 0.0176 in experiment [20]. For the same compound, the z-score in experiment [8] was 1.87 (inactive); in [12], -0.922 (inactive); in experiment [13], -1.39 (inactive); in experiment [14] it was 0.0294 (inactive); in experiment [16], -0.124 (inactive).
Turning to `CC(C)C(=C=CC[C@@H](O)c1ccccc1OCCO)CCO`, the composite z-score in experiment [1] is -0.386; in experiment [2] it was -0.193; in experiment [3], -0.115; in experiment [4] it was 0.269; in experiment [5], 0.0761; in experiment [6] it was 1.71. The composite z-score was 1.36 in [7]; 0.285 in [9]; -0.214 in experiment [10]; 0.895 in [11]; -0.559 in [15]; -0.0998 in experiment [17]. Also, the values for the composite z-score in experiment [18], in [19] and in experiment [20] were 0.315, 0.428 and -0.096, respectively. Further, the z-score in [8] is -1.6 (inactive); in experiment [12], -2.18 (inactive); in [13], -17.8 (active); in [14], -2.09 (inactive); in [16], 0.364 (inactive).
For `CCCCCCC#C[Si](O[C@H](c1ccccc1)c1cn([C@H](CO)Cc2ccccc2)nn1)(C(C)C)C(C)C`, the composite z-score in [1] was -0.206; in experiment [2] it was 0.0423; in experiment [3], -0.142; in experiment [4], 0.296; in experiment [5] it was -0.39; in experiment [6], -0.138. Besides, the composite z-score in experiment [7] was 1; in experiment [9] it was -0.682; in [10], -0.0324; in experiment [11], 1.55; in [15], 1.7; in experiment [17], -0.198. Besides, the values for the composite z-score in experiment [18], in experiment [19] and in [20] were 0.0817, -0.0029 and -0.115, respectively. Also, the z-score in experiment [8] was -0.334 (inactive); in [12], -2.3 (inactive); in experiment [13], -16.2 (active); in [14] it was -1.57 (inactive); in experiment [16] it was 1.16 (inactive).
